Results published in PubChem BioAssay AID372 (MTDP, 2006).
About 770 (0.77%) of roughly 100,000 compounds were called active. What follows is part of a selection rich in actives, with near analogues and random picks from the rest. Unmarked numbers belong to inactive results. No stated cut-off is given here; in the data, active means inhibition above about 50%; inactive means the rest.

Target: Gag-Pol polyprotein (Human immunodeficiency virus type 1 group M subtype B (isolate HXB2)) (UniProt P04585)
Experiment: RNase H inhibition, HIV 1 Gag Pol polyprotein, FRET biochemical assay, screening (AID 372)
Details: HIV-1 RT RNase H, FRET RNA/DNA substrate fluorescence; at 10 µM; hits give high values

SMILES	inhibition
Clc1cccc(C=Nc2ccc(-c3ccc(N=Cc4cccc(Cl)c4Cl)cc3)cc2)c1Cl	17%
Cc1ccc2c(c1)N(C(=O)CN1C(=O)c3ccccc3C1=O)C(C)(C)c1ssc(=S)c1-2	10%
O=C1Nc2ccccc2NC1C1OC(c2ccccc2)=CC1=O (configuration not stated)	0%
COc1ccc(C2C3=C(CC(C)(C)CC3=O)Nc3ccccc3N2C(=O)CC(C)C)cc1 (configuration not stated)	3%
Cc1ccc(OC(=O)Cn2c(=O)sc3cccc(Cl)c32)cc1C	12%
CC1=NN(c2nc(-c3ccc(Cl)cc3)cs2)C(=O)/C1=C\c1ccc2c(c1)OCO2	57% (active)
COc1ccc(/C=N/NC(=O)c2ccn[nH]2)cc1COc1ccc(Cl)cc1Cl	5%
Cc1cc(C)cc(-n2c(C)cc(/C=N/NC(=O)c3cccnc3)c2C)c1	13%
N#C/C(=C\c1ccccc1)C(=O)Nc1ccccc1Br	9%
O=C(N/N=C/c1cccc(O)c1O)c1cc(O)cc(O)c1	86% (active)
COc1ccc(OCC(=O)Nc2ccc3oc(-c4ccncc4)nc3c2)cc1	14%
N/C(=N/OC(=O)c1cccc([N+](=O)[O-])c1)c1nonc1N	14%
O=C(Nc1cccc(Cl)c1Cl)c1ccc(Br)o1	16%
O=C1NC(=O)N(Cc2ccco2)C(=O)/C1=C\c1ccc(-c2ccc(C(=O)O)cc2)o1	35%
COc1cc(OC)c(/C=C2\C(=O)NC(=S)N(c3ccc(C)cc3)C2=O)cc1Br	4%
COc1ccc(N2C(=O)NC(=O)/C(=C\c3cc(I)c(OC)c(OC)c3)C2=O)cc1	7%
CC1=C(C(=O)Nc2ccccc2)C(c2cccc(Br)c2)NC(=S)N1 (configuration not stated)	8%
NNC(=O)COc1ccccc1-c1ccccc1	14%
COc1ccc(CCN=C(Nc2ccccc2)SC2CC(=O)N(c3ccccc3)C2=O)cc1 (configuration not stated)	6%
CCN(CC)c1ccc(N2C(=O)/C(=C\c3ccc(C)o3)SC2=S)cc1	3%
Cc1ccc2nc(-c3ccc(C)c(NC(=O)c4ccc5ccccc5c4)c3)oc2c1	19%
N#C/C(=C\c1cccc([N+](=O)[O-])c1)c1nc(-c2cc3cc([N+](=O)[O-])ccc3oc2=O)cs1	7%
CCOC(=O)c1ccc(NC(=S)NCCO)cc1	0%

SMILES	inhibition
Cc1ccc2nc3c(N)c(Cl)cc4c3c(c2c1)-c1ccccc1C4=O	56% (active)
COc1ccc(OC)c(CNCc2ccc3c(c2)OCO3)c1	6%
FC(F)(F)Oc1ccc(N=Cc2ccc(Br)s2)cc1	8%
CCCCCC/C(=N\NC(=O)c1ccncc1)c1ccccc1	5%
Clc1cccc(Cl)c1OCCCN1CCCCC1	2%
COc1ccc(-c2nc3ccc(Cc4ccc5nc(-c6ccc(OC)cc6)c(-c6ccc(OC)cc6)nc5c4)cc3nc2-c2ccc(OC)cc2)cc1	55% (active)
O=C(Nc1ccc(I)cc1)c1ccc([N+](=O)[O-])o1	0%
CCOC(=O)C1=C(C)NC2=C(C(=O)CC(c3ccc(OC)cc3)C2)C1c1ccccc1OC(C)C (configuration not stated)	1%
COc1cc(NC(=O)C(F)(F)F)c(Cl)cc1NC(=O)c1ccccc1	0%
O=C(NC(=S)Nc1cc(-c2nc3ccccc3s2)ccc1Cl)c1ccc(Cl)cc1	33%
O=C(NC(=S)Nc1ccc(O)c(-c2nc3ccccc3o2)c1)c1ccc([N+](=O)[O-])cc1	9%
COC(=O)c1c(NC(=O)c2ccccc2Br)sc(C)c1C	23%
CCCC1(CCC)NC(=S)N(c2nc3ccccc3s2)N1	7%
COc1cccc(OC)c1C(=O)Nc1cc(C)ccn1	0%
Cc1ccc(-c2cc(=O)c3cc(C)ccc3o2)cc1	11%
O=C(O)COc1ccc(N2C(=O)C=CC2=O)cc1	35%
Cn1c(-c2nc3ccccc3n2C)nc2ccccc21	13%
O=C(NN1C(=O)/C(=C/c2ccc(O)c(O)c2)SC1=S)c1ccc(Br)cc1	58% (active)
Cc1ccc(N2C(=O)/C(=C/c3ccco3)C(=O)NC2=S)cc1	9%
S=C(Nc1ccc2nccnc2c1)Nc1cccc2ccccc12	27%
CC(C)(C)N1C(=O)c2ccc(C(=O)c3ccc(C(=O)O)cc3)cc2C1=O	0%
COc1ccc(Cl)cc1S(=O)(=O)Oc1ccc(OCc2ccccc2)cc1	53% (active)
Cc1cc(C)nc(/N=C(/N)Nc2ccc(C(=O)O)cc2)n1	3%

SMILES	inhibition
Cc1cc(C)c2oc(-c3cccc(NC(=O)c4ccc(Cl)cc4)c3)nc2c1	53% (active)
COc1ccc(-n2nc3ccc(NC(=O)c4ccc(OC)c([N+](=O)[O-])c4)cc3n2)cc1	3%
O=C(COc1ccccc1)Nc1ccccc1C(=O)Nc1ccc(C(=O)O)cc1	1%
CS(=O)(=O)N(CC(=O)NCCSc1ccc(Cl)cc1)c1ccc(Br)cc1	8%
CCCOC(=O)c1ccc(NC(=O)c2cccc([N+](=O)[O-])c2)cc1	17%
Cc1ccc(/C=C/C(=O)NC(=S)Nc2ccc(S(=O)(=O)N=C(N)N)cc2)cc1	63% (active)
COc1cc(/C=C2\SC(=S)NC2=O)ccc1OCCOc1ccccc1Cl	51% (active)
O/N=C1\CCCc2c1nc(-c1ccc(F)cc1)n2O	0%
COc1ccc(NC(=O)/C(C#N)=C\c2cn(CC(=O)O)c3ccccc23)cc1	0%
COc1ccccc1CC(=O)Nc1nccs1	14%
Cc1ccc(OCCn2c(=S)[nH]c3ccccc32)cc1	61% (active)
CC1=C(C(=O)OC2CCCCCCC2)C(c2ccccc2)NC(=O)N1 (configuration not stated)	57% (active)
COc1cc(/C=C/C(=O)c2c(-c3ccccc3)c3cc(Br)ccc3[nH]c2=O)cc(OC)c1OC	0%
COc1ccc(C(=O)CC(C(C)C)C(C=C(C)C)C(=O)c2ccc(OC)cc2)cc1 (configuration not stated)	29%
O=C(NCCOc1cccc2ccccc12)Nc1cccc2ccccc12	51% (active)
O=C(NC(=S)Nc1ccc(S(=O)(=O)Nc2nccs2)cc1)c1sc2ccccc2c1Cl	70% (active)
Cc1ccc2cccc(OS(=O)(=O)c3ccccc3C)c2n1	58% (active)
O=C1C2C3C=CC(CC3)C2C(=O)N1/N=C/c1ccc(O)cc1 (configuration not stated)	0%
Oc1ccc(Nc2nc3ccccc3nc2Nc2ccc(O)cc2)cc1	12%
Cc1ccc2nc(-c3ccc(Cl)cc3)cn2c1	5%
Cc1ccc(/C=C2\C(=O)NC(=S)N(c3ccc(Cl)c(Cl)c3)C2=O)o1	11%
Cc1cccc(/C=N/NC(=O)c2ccc(O)c(O)c2)c1	56% (active)
CC(CCC(=O)Nc1ccc(F)cc1)CC(=O)Nc1ccc(F)cc1 (configuration not stated)	6%

SMILES	inhibition
CS(=O)(=O)N(CC(O)Cn1c2ccccc2c2ccccc21)c1ccc(Br)cc1 (configuration not stated)	1%
C=CCc1cccc2cc(C(=O)Nc3ccc(C)c(Cl)c3)c(=O)oc12	0%
Cc1ccc(/C=C2\SC(=S)N(CCCC(=O)Nc3ccc(C)cc3)C2=O)cc1	10%
O=C(/C=C/c1ccc(-c2cc(Cl)cc(Cl)c2)o1)c1ccccc1	51% (active)
Cc1ccc(C(=O)Nc2cc(C)cc(C)c2)cc1	0%
O=C(Nc1nnc(C(c2ccccc2)c2ccccc2)s1)Nc1ccc(Cl)cc1Cl	52% (active)
COc1ccc(CNC(=O)N2CCOCC2)cc1	20%
C=CC(=O)NC1(CCC)CCCCC1	11%
CCOc1ccc(C(=O)NC(=S)Nc2ccc3oc(-c4cccnc4)nc3c2)cc1[N+](=O)[O-]	4%
O=c1[nH]c(=O)n(Cc2ccccc2)c(O)c1C=Nc1ccc(F)cc1	22%
CC(C)(C)c1cc(CCC(=O)NCCO)cc(C(C)(C)C)c1O	0%
CC1=C(C)/C(=N\S(=O)(=O)c2ccc(C)cc2)C=C(N2CCOCC2)C1=O	19%
CCOc1ccccc1N=CC1=C(O)CC(c2ccccc2)CC1=O (configuration not stated)	6%
CCOC(=O)C1=C(O)/C(=C/c2ccc(O)c(OC)c2)SC1=Nc1ccccc1	50% (active)
O=C(Cn1c(NCCO)nc2ccccc21)c1cccc2ccccc12	21%
CC(C)Cn1nc(-c2ccccc2)c2ccccc2c1=O	18%
O=C(CSc1nc2ccc(N3C(=O)c4ccccc4C3=O)cc2s1)Nc1ccc(F)cc1	11%
COc1ccc(C2CC(=O)C=C(Nc3ccccc3N)C2)cc1OC (configuration not stated)	10%
COc1ccc(C(=O)Nc2ccc(NC(=O)c3cc4ccccc4o3)c(OC)c2)cc1Br	6%
O=[N+]([O-])c1ccc2nc3c([nH]c4ccccc43)c(N3CCOCC3)c2c1	6%
O=C(/C=C/c1ccc(F)cc1)Nc1cccc2cccnc12	7%
CC(=O)C1C(=O)C=C(c2cccs2)CC1c1ccccc1 (configuration not stated)	0%
COc1cccc(C(=O)Nc2ccc(-c3ccc(NC(=O)c4cccc(OC)c4)cc3)cc2)c1	2%
